Tgondii IFNg – T. gondii growth inhibition under IFN-gamma | activity change, negative = inhibition, % (concentration not given with the values) | AID 1259416 | 3.8% of 69,000 active | Toxoplasma gondii growth in IFN-gamma-treated host cells; hits give low values; in the data active = activity change below about -70%, passing the limit was not always enough;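 also: host cells are HeLa cells infected with Toxoplasma gondii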
A number is an active result; – = inactive; ! = not active in a repeat. The full list was thinned out, with hits kept by preference.

SMILES	Tgondii IFNg
CC(CCCC(C)(C)O)CCN1CCC2(CC1)C(=O)NCCCN2C (centres undefined)	–
Cc1ccc(C2c3[nH]c4ccccc4c3CCN2C(=O)c2ccc3c(c2)OCO3)cc1 (centres undefined)	–
Cc1cc(C)n(Cc2nc(-c3ccc(NC(=O)c4ccc(C)c(C)c4)cc3)oc2C)n1	-88
C=CCOc1ccccc1CN(CC)C(=O)c1c(C)n[nH]c1C	–
CCc1c(-c2nc(CCN(C)C(=O)c3cccn3C)no2)[nH]c2ccc(C)cc12	-91
Cc1nn(CCC#N)c(C)c1Cc1c(Cl)cccc1Cl	-110.8
CCOc1ccc2[nH]c(=O)c(CN3CCC[C@H]3COC)cc2c1	–
CC(=O)N1N=C(c2ccc(Br)cc2)CC1c1nc2ccccc2[nH]1 (centres undefined)	–
Cc1ccccc1-c1nc(Cn2c(=O)cc(C(=O)N3CCCCC3)c3ccccc32)c(C)o1	–
Cc1ccc(-c2nc3c(s2)CN(S(=O)(=O)c2ccccc2C)CC3)cc1	-90
CC(=O)Nc1nc(C)c(-c2ccc(Cl)c(S(=O)(=O)NCCO)c2)s1	-81
COc1ccc(OCc2cc(C(=O)NCC3CCOC3)n[nH]2)c(Cl)c1 (centres undefined)	–
CCn1cc(C(=O)NCc2ccc(O)c(OC)c2)c(C)n1	–
Cc1nc(-c2ccccn2)nc(SCC(=O)N2CCOCC2)c1Cl	–
O=c1c(Cc2ccccc2)c(O)c2cccc3c2n1CC3	–
COCCCN1CCN(C(=O)CC(=O)Nc2ccccc2C)CC1	–
CN(C)c1cc(OC2CCN(C(=O)c3c[nH]c4ccccc34)C2)ncn1 (centres undefined)	-84
CC(=O)N1CCc2nc(C(N)=O)sc2CC1	–
O=C1CC(Nc2cnc3ccccc3n2)CN1C1Cc2ccccc2C1 (centres undefined)	–
Cc1nnc2n1CC(c1cccc(C(=O)Nc3ncc(Cc4ccccc4F)s3)c1)CC2 (centres undefined)	–
Cc1ccc2oc3oc(=O)cc(C)c3c2c1	–
CC12C(=O)OC(=O)C1(C)C1CCC2O1 (centres undefined)	-86
CC(C)(C)OC(=O)N1CCc2[nH]nc(Nc3ccccc3)c2C1	–
Cc1ccc(C(=O)N2CCN(c3nc(C)nc4sc5c(c34)CCCC5)CC2)cc1	-96
COc1cccc(CC(=O)Nc2ccc(-c3nc(Cn4cccn4)c(C)o3)cc2)c1	–
SMILES	Tgondii IFNg
O=C(Nc1ccc2c(c1)OCCO2)c1ccc2nsnc2c1	–
Cc1ccc2nc(SCC(=O)Nc3ccc(F)cc3)c(C)cc2c1	–
NC(=O)c1cncc(N2CCC(CO)(Cc3ccccc3)CC2)n1	–
Cn1nc(Cn2ccnc2)c2c1CN(CCO)C2	–
COc1ccc(C(c2ccccc2)N2CCN(C(=O)C(C)n3ccnc3)CC2)cc1 (centres undefined)	–
COc1cc(NC(=O)c2cc3ccccc3o2)ccc1NC(=O)c1cccs1	-110.6
COc1cc2c(Nc3ccc(NC(=O)c4ccccc4)cc3)ncnc2cc1OCCCN1CCOCC1	-76.0!
Cc1ccc(-c2nnc(-c3nc(NC(C)c4ccccc4)c4ccccc4n3)o2)cc1 (centres undefined)	–
COc1ccc2n[nH]c(CN(C)Cc3ccc(-n4cccn4)cc3)c2c1	–
COCCN1CCN(C)C2(CCN(C(=O)c3csnn3)CC2)C1=O	–
Cc1nc(C)c(CC(=O)NCC2CCC(c3nnc(-c4cccs4)o3)CC2)s1 (centres undefined)	–
CCn1c(CC2CCN(CCc3ccccc3)CC2)n[nH]c1=O	–
CCc1cc(C(C)n2cc(-c3cccc(OC)c3OC)nn2)on1 (centres undefined)	–
COc1ccc(-c2cc3c(=O)n(Cc4nc(-c5cccc(Cl)c5)oc4C)ccn3n2)cc1OC	–
Cc1ccc(CC(=O)N2CC(C(=O)N3CCCC3)C3(CCOCC3)C2)cc1 (centres undefined)	–
COc1cc(NC(=S)NC(=O)c2cccs2)ccc1NC(=O)C(C)C	–
Cn1c(SCC(=O)c2ccc3c(c2)OCCO3)nnc1-c1ccc2ccccc2c1	-95
COc1ccc2c(Oc3ccc(NC(=O)c4c(C)n(CC(C)(C)O)n(-c5ccccc5)c4=O)nc3)ccnc2c1	-73
CCc1cnc(N2CC[C@@H]3CN(c4ccc(C)nn4)CCO[C@H]3C2)nc1	–
c1ccc2sc(CCc3nc4ccccc4s3)nc2c1	–
COC(=O)Nc1nc2ccc(C(=O)c3cccs3)cc2[nH]1	-87
CC(C)N(C)CC1CN(C(=O)c2cscn2)Cc2nccn2C1 (centres undefined)	–
O=c1ccc(-c2cccs2)nn1C1CN(S(=O)(=O)c2ccc3c(c2)OCCO3)C1	–
Cc1nc(NC(=O)N(C)Cc2ccco2)n[nH]1	–
Cc1ccc(S(=O)(=O)N=Nc2c(O)[nH]c3ccccc23)cc1	–
SMILES	Tgondii IFNg
COc1ccccc1-c1nnc(CC(=O)O)o1	–
Cc1ccc(-c2nc(C(=O)N3CCCC(C)C3)c3n2CCCCC3)cc1 (centres undefined)	-96
COc1ccc(CC2CN(C(=O)Cc3cnc(C)[nH]c3=O)CCO2)cc1 (centres undefined)	–
CCN1C(=O)CCc2cc(NC(=O)c3ccsc3)ccc21	–
Cc1ccc(C2c3[nH]c4ccccc4c3CCN2C(=O)c2ccnn2C)cc1 (centres undefined)	–
Cc1nc(-c2ccccc2)c(CC(=O)NCc2noc(-c3ccccc3)n2)s1	–
Clc1ncnc2sc(-c3ccccc3)cc12	–
C=C[C@H]1CN2CC[C@H]1C[C@H]2[C@H](O)c1ccnc2ccc(OC)cc12	-85.0
CCC/C=C/c1cccc(-n2cnnc2)c1	–
Cc1cc(C(F)(F)F)n2nc(C(=O)N3CCC(c4onc5c4CC(C)CC5)CC3)cc2n1 (centres undefined)	–
COc1cc(Br)c(CCC#N)cc1OC	–
NC(=S)c1cc(-c2ccccc2)c(C(F)(F)F)s1	-93.5
COc1cccc(-c2nccn2CCc2cnc[nH]2)c1OC	–
Cc1cc(C)n(C2CC(=O)N(c3ccc(Br)cc3)C2=O)n1 (centres undefined)	–
CNC(=O)c1ccc(-c2nc(CN3CCN(C(=O)NCc4ccc(C)cc4)CC3)c(C)o2)cc1	–
CCCCSc1nc2sc3c(c2c(=O)n1-c1ccc(C)cc1)CCC3	–
c1ccc(Cc2nnc(Oc3ccccc3)c3ccccc23)cc1	–
COc1cccc(C(=O)N2CCc3c([nH]c4ccccc34)C2c2cccnc2)c1 (centres undefined)	-106.9
O=C(NCCc1csc(-c2cccc(F)c2)n1)c1ccc(F)c(F)c1	–
CCOc1ccccc1-c1nc(Cn2nnc(C(=O)Nc3ccccc3C)c2C)c(C)o1	–
CCc1nc(OCC(=O)Nc2ccc(Cl)c(C(F)(F)F)c2)c2ccccc2n1	–
Cc1ccc(NC(=O)c2ccc(CN3CCN(C)CC3)cc2)cc1Nc1nccc(-c2cccnc2)n1	–
O=C(CN1C(=O)CCc2cc(Br)ccc21)Nc1cccc2c1CCCC2	–
CC1CCN(S(=O)(=O)c2ccc3c(c2)CCC(=O)N3CC(=O)NC(C)C)CC1	–
COCCC(=O)N1C[C@H]2CN(c3cnn(C)c3)C(=O)[C@@H]2C1	–
SMILES	Tgondii IFNg
CCOC(=O)c1[nH]c(C)c(C(=O)OCC)c1C	–
CCN1c2cc(C)ccc2-n2cccc2C12CCN(C(=O)Nc1ccc(F)cc1F)CC2	–
Cc1ccccc1C(=O)NCCc1sc(-c2ccc(Cl)cc2)nc1C	–
COc1ccccc1-c1nc(Cc2noc(-c3ccc(F)cc3)n2)c(C)o1	–
O=C(Cn1ncc2c(N3CCCC3)ncnc21)Nc1ccc(F)c(Cl)c1	–
CCc1ncc(CN2CCCC2CN2Cc3ccccc3OCC2CN(C)C)cn1 (centres undefined)	–
Cc1ccc(NC(=O)CN2C(=O)CCc3cc(S(=O)(=O)N4CCCCC4C)ccc32)cc1F (centres undefined)	–

Screens (PubChem)
